Data from PubChem BioAssay (NCI).
“And” between values parts separate entries of the source, which are not always exact repeats. Equal entries are not always repeated. The panel holds about 79,000 compounds, 15% with a hit somewhere; the sample as a whole holds those more often. Unmarked numbers belong to inactive results. The source made the active and inactive calls. Rule as the data show it: active = growth inhibition above about 70%; inactive = the rest.

Experiments:
[1] = NCI Yeast Anticancer Drug Screen. Data for the rad50 strain (AID 155);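 also: 0% = growth of vehicle-only cultures of the same strain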; settings: S. cerevisiae rad50 strain growth inhibition, hits give high values
Procedure, shortened: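 Cells are treated with compound, grown, and their growth is then scored against vehicle-only cultures of the same repair-deficient yeast strain.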

[2] = NCI Yeast Anticancer Drug Screen. Data for the mec2-1 strain (AID 157); settings: S. cerevisiae mec2-1 strain, hits give high values
Procedure, shortened: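 Readout is yeast growth inhibition, normalised to vehicle-treated controls, in the mec2-1 strain exposed to compound.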

[3] = NCI Yeast Anticancer Drug Screen. Data for the sgs1 mgt1 strain (AID 161);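 also: 0% = growth of cultures given vehicle only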; settings: S. cerevisiae sgs1 mgt1 strain, hits give high values
Procedure, shortened: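 Compounds are added to genetically altered yeast, and growth is compared with cultures given vehicle alone to give percent inhibition.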

[4] = NCI Yeast Anticancer Drug Screen. Data for the cln2 rad14 strain (AID 165);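 also: 0% = growth equal to vehicle treated cultures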; settings: S. cerevisiae cln2 rad14 strain, hits give high values
Procedure, shortened: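 Relative to vehicle controls, growth inhibition of compound-treated cln2 rad14 yeast was recorded.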

[5] = NCI Yeast Anticancer Drug Screen. Data for the bub3 strain (AID 167); settings: S. cerevisiae bub3 mutant strain, hits give high values
Procedure, shortened: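 Part of a panel of yeast mutants defective in DNA damage repair or cell cycle regulation. Each strain is grown with compound, and inhibition is calculated relative to solvent-treated cultures.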

[6] = NCI Yeast Anticancer Drug Screen. Data for the mlh1 rad18 strain (AID 175); settings: S. cerevisiae mlh1 rad18 strain growth inhibition, hits give high values
Procedure, shortened: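 Test agents were incubated with a yeast strain of defined genotype (DNA damage repair defect). Inhibition of growth was derived by comparison with vehicle-exposed cultures.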

[7] = at 5.0 µM (retest, dose inferred, filed as 0.5)
[8] = at 50.0 µM (retest, dose inferred, filed as 5.0)

SMILES | growth inhibition [1, 7] | growth inhibition [1, 8] | growth inhibition ([1]; at 50.0 µM) | growth inhibition [2, 7] | growth inhibition [2, 8] | growth inhibition ([2]; at 50.0 µM) | growth inhibition [3, 7] | growth inhibition [3, 8] | growth inhibition ([3]; at 50.0 µM) | growth inhibition [4, 7] | growth inhibition [4, 8] | growth inhibition ([4]; at 50.0 µM) | growth inhibition [5, 7] | growth inhibition [5, 8] | growth inhibition ([5]; at 50.0 µM) | growth inhibition [6, 7] | growth inhibition [6, 8] | growth inhibition ([6]; at 50.0 µM)
c1ccc2c(c1)CCc1c-2[nH]c2ccccc12 | -67% | 79% (active) | 72.2% (active) | -8% | 77% (active) | 36.4% | -9% | 90% (active) | 71.7% (active) | -60% | 65% | 51.8% | -48% | 87% (active) | 89.8% (active) | -43% | 83% (active) | 83.2% (active)
Clc1c(Cl)c(Cl)c([S][Pb]([c]2ccccc2)([c]2ccccc2)[c]2ccccc2)c(Cl)c1Cl | 91% (active) | 85% (active) | 98.5% (active) | 96% (active) | 92% (active) | 98.4% (active) | 94% (active) | 42% | 98.8% (active) | 84% (active) | 89% (active) | 97.7% (active) | 92% (active) | 96% (active) | 98.5% (active) | 92% (active) | 92% (active) | 98.3% (active)
CC(=O)Oc1ccc(N=C2C=C(Cl)C(=O)C(Cl)=C2)cc1 | 5% | 23% | 34.5% | 9% | 26% | -2.05% | 2% | 24% | 33.4% | 6% | 14% | -23.8% | 9% | 46% | 22.7% | 7% | 54% | 19.9%
CCCCCCCCCCCC1CCCC(C)N1 (configuration not stated) | 8% and 28% | 98% (active) and 92% (active) | 91.1% (active) and 91.6% (active) | 19% and 26% | 98% (active) and 88% (active) | 93.3% (active) | 17% and 32% | 98% (active) and 90% (active) | 93.3% (active) and 92.5% (active) | 10% and 49% | 94% (active) and 95% (active) | 90.5% (active) and 91% (active) | 24% and 32% | 97% (active) and 85% (active) | 91.8% (active) and 91.5% (active) | 13% and 36% | 98% (active) and 86% (active) | 92.1% (active) and 91.3% (active)
Cc1cn(CC2C=CC(CS[As](C)C)O2)c(=O)[nH]c1=O (configuration not stated) | 7% | 75% (active) | 69.7% | 1% | 83% (active) | 92.2% (active) | 4% | 98% (active) | 94.8% (active) | 0% | 95% (active) | 72% (active) | 0% | 45% | 53% | -1% | 84% (active) | 99.1% (active)
CCOc1cc(/C=C/[N+](=O)[O-])ccc1O | -112% | 93% (active) | 77.2% (active) | -44% | 73% (active) | 65.8% | -46% | 95% (active) | 77.7% (active) | -52% | 75% (active) | 55% | -60% | 90% (active) | 43.4% | -93% | 94% (active) | 96.6% (active)
N#CC(=C=N)N=C(F)C(C#N)=C(C#N)C#N | -1% | 68% | 87% (active) | -2% | 88% (active) | 82.6% (active) | 13% | 86% (active) | 73.2% (active) | 7% | 94% (active) | 90.3% (active) | 6% | 77% (active) | 86.8% (active) | 25% | 93% (active) | 94.8% (active)
CC[CH2][Sn]([F])([F])[CH2]CC | 20% | 94% (active) | 83% (active) | 12% | 97% (active) | 87.7% (active) | 11% | 94% (active) | 84.7% (active) | 17% | 91% (active) | 83.5% (active) | 14% | 96% (active) | 81.2% (active) | 13% | 95% (active) | 86.5% (active)
CSc1ccc(NC(=O)C2c3[nH]c4ccccc4c3C3CCC(C(C)(C)C)CC3C2C(=O)O)cc1 (configuration not stated) | 0% | -4% | 16.8% | -16% | 10% | 1.95% | -4% | 1% | 30.8% | -19% | 8% | 56.4% | -8% | 5% | 77.1% (active) | 11% | 26% | 46%
